Measured values taken from PubChem BioAssay (NCI).
The panel holds about 83,000 compounds, 20% with a hit somewhere; the sample as a whole holds those more often.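 Treatment: one concentration, 48 hours, 96-well format. Scoring: percent growth, with anything below 10 considered active.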 Activity calls are given as the source filed them.

Test system: HS 578T breast
Experiment: NCI-60 one-dose screen, 48 h (100 = growth as untreated, 0 = no growth, -100 = all killed)
Settings: 10 µM unless noted
Protocol: Growth inhibition of the HS 578T human tumor cell line is measured as a screen for anti-cancer activity. Cells are grown in 96 well plates and exposed to the test compound for 48 hours. Compounds are tested at a single concentration, which is 10^-5 M for most compounds. The reported endpoint is percent growth (GI% or GIPRCNT), where numbers from 0 - 100% represent growth inhibition, and numbers from -100% - 0 represent cell death. For example, a value of 40 represents 60% growth inhibition. A value of 0 means no net growth occurred over the course of the experiment. A value of -40 indicates 40% of cells at the beginning of the experiment died by the end of the experiment. A value of -100 means all cells are dead at the end of the experiment.
NCI-60 Human Tumor Cell Lines Screen was performed using the standard one-dose NCI protocol, which is described in more detail at https://dtp.cancer.gov/discovery_development/nci-60/default.htm.
Compounds with GIPRCNT values below 10 were considered active. Activity score was based on GIPRCNT using the following formula: […]
Score is 0 for GIPRCNT values of 100 or above, 50 for GIPRCNT values of 0, and 100 for GIPRCNT values of -100.

| SMILES | growth |
| --- | --- |
| O=C1/C(=C/c2cccc(Br)c2)COc2ccc(O)cc21 | 60.3% (inactive) |
| O=CN1N=C(c2cccc(Nc3ccnc4cc(Cl)ccc34)c2)CC1c1ccc(Cl)cc1 (stereo not given) | 1.82% (active) |
| Cc1nn(-c2ccc([N+](=O)[O-])cc2)c2ncnc(N/N=C/c3ccccc3O)c12 | 44% (inactive) |
| Clc1ccc(-c2cc(-c3ccccc3)nc(N3CCN(CCCNc4ccnc5cc(Cl)ccc45)CC3)n2)cc1 | -17.9% (active) |
| Cc1[nH]c(C(=O)Nc2ccccc2OC2CCN(CCN3CCOCC3)CC2)c(Cl)c1Cl | 93.8% (inactive) |
| Cc1cc(=O)n(C(=S)Nc2ccc(Cl)cc2)c2cc(O)ccc12 | 109% (inactive) |
| c1csc(-c2cn3nc(-c4c[nH]c5ccccc45)sc3n2)c1 | 29.1% (inactive) |
| C(=C(\C1=NCCN1)n1ccc2ccccc21)/c1ccccc1 | 88.6% (inactive) |
| Cn1cc(-c2nc3c(F)cc4[nH]ncc4c3c3c2CCCC3)c(C(F)(F)F)n1 | 18% (inactive) |
| N[C@@H]1CCC[C@H]1NCCCCN1C(=O)c2cccc3cc([N+](=O)[O-])cc(c23)C1=O | 64.7% (inactive) |
| CCOC(=O)C1=C(CC(O)c2ccc(OC)cc2OC)NC(=O)NC1c1ccccc1 (stereo not given) | 117% (inactive) |
| CCN1C2CCC1/C(=C\c1ccccc1)C(=O)/C2=C/c1ccccc1 | 71.4% (inactive) |
| C/C=C1/CN(CCCCC)CC[C@H]1C(=O)c1cc2ccccc2[nH]1 | 97.3% (inactive) |
| O=C(OCc1ccc2c(Cl)cc(Cl)c(O)c2n1)N1CCN(C(=O)c2cc3ccccc3[nH]2)CC1 | 43.5% (inactive) |
| COC(=O)c1c2c(c(C)[n+]([O-])c1C)C(=O)C(NCc1ccccc1)=CC2=O | 68.8% (inactive) |
| COc1cc(OC)c2c(=O)c3c(CC=C(C)C)cc(OC)c(O)c3oc2c1 | 88.7% (inactive) |
| COc1cc2c(cc1-c1c(C)noc1C)ncc1nc(CN3CCOCC3)n([C@H](C)COC(F)F)c12 | 30% (inactive) |
| NS(=O)(=O)c1ccc(C(=O)NN2C(=O)c3ccccc3C2=O)cc1 | 102% (inactive) |
| COC12C=C/C(=C(/C(=O)OCc3csc(SC)n3)C(=O)CCCCCCCCC3(OC)C=C/C(=C(/C(=O)OCc4cnc(SC)s4)C(=O)CCCCCCCC1)O3)O2 (stereo not given) | 57.2% (inactive) |
| COc1cc2c(c(OC)c1OC)CCC(c1cccc(C(=O)Nc3ccc(Br)cc3)c1)O2 (stereo not given) | 78.5% (inactive) |

| SMILES | growth |
| --- | --- |
| Cc1c2ccccc2nc2cc3c(cc12)[C@H]1CC[C@]2(C)C(=O)CC[C@H]2[C@@H]1CC3 | 86.3% (inactive) |
| C=CN(C(=O)N1CCN(c2cc3c(cc2F)c(=O)c(C(=O)O)cn3C2CC2)CC1)c1nc(-c2ccc(Cl)cc2)cs1 | 54.3% (inactive) |
| COc1ccc(C2CC(c3ccccc3)=NN2C(=O)c2cc(OC)c(OC)c(OC)c2)cc1O (stereo not given) | 23.5% (inactive) |
| CC1(C)N=C(N)N=C(N)N1c1ccc(S(=O)(=O)Nc2nccs2)cc1 | 103% (inactive) |
| O=C(c1cccc(N2CCOCC2)n1)c1c[nH]c2ccccc12 | 89.2% (inactive) |
| CC1(C)CC(=O)C2=C(C1)C(c1ccc(Cl)cc1)n1ncc(C#N)c1N2 (stereo not given) | 98.1% (inactive) |
| Cc1ccc(NC(=O)c2sc3nc(C)c(C(O)c4ccccc4)cc3c2N)cc1 (stereo not given) | 9.32% (active) |
| N=C(N)c1ccc(-c2ccc(-c3cc(Cl)cc(Cl)c3)s2)s1 | 87.6% (inactive) |
| O=C(Nc1ccccc1O)c1ccc(CNc2ccnc(C(F)(F)F)c2)cc1 | 50% (inactive) |
| Cc1cccc(N2C(=O)/C(=C/C(Cl)=C/c3ccc([N+](=O)[O-])cc3)SC2=S)c1C | 27.8% (inactive) |
| C1CCC(N2CN3c4nonc4N4CN(C5CCCCC5)CN5c6nonc6N(C2)C3C45)CC1 (stereo not given) | 86.6% (inactive) |
| O=c1cc(C(F)(F)F)c2cc(-c3cc4ccccc4c(=O)o3)c(O)cc2o1 | 79.5% (inactive) |
| Cc1sc2nc(NCCN)[nH]c(=O)c2c1C | 88.7% (inactive) |
| CC(=O)Nc1sc2c(c1-c1nc3ccccc3s1)CNC2 | 51.3% (inactive) |
| CCOc1ccc(NC(=O)Nc2ccc(OCC)cc2)cc1 | 101% (inactive) |
| CN(C)Cc1cc(C(C)(C)C)cc(Br)c1O | 30.7% (inactive) |
| CC(C)Cc1nc(Nc2ccccc2)[nH]c(=O)c1C#N | 36.2% (inactive) |
| COc1ccc(Oc2ccc(/C=C/C(=O)c3cc4ccccc4oc3=O)cc2)cc1 | 101% (inactive) |
| CC1=C(Cl)C(=O)c2cc(C)ccc2C1=O | 104% (inactive) |
| Nc1nc2ccccc2c2c(=O)c3cc(Cl)ccc3sc12 | 100% (inactive) |
